PubChem BioAssay
The source made the active and inactive calls. Unless noted, no rule for the calls is given here.

How the values were obtained:
[1] = HepG2 liver cancer cell viability effects, profiling panel, resazurin fluorescence, 24 h, PK04 Diversity Set (AID 1172); conditions: higher = more signal
[2] = basal S. cerevisiae growth modulation, no modifier, primary screen, OD600, strain BY4716, 24 h, basal condition (AID 1173); conditions: OD600, 24 h, higher = more signal, called active from +8 up or from −8 down
[3] = MM1S myeloma cell viability, profiling panel, resazurin fluorescence, basal, 24 h, PK04 Diversity Set (AID 1174); conditions: higher = more signal, called active from +8 up or from −8 down;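 also: MM1S multiple myeloma cell line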
[4] = target: Dihydroorotate dehydrogenase (quinone), mitochondrial (Plasmodium falciparum (isolate 3D7)) (UniProt Q08210); assay: PfDHODH enzyme inhibitors, primary screen, biochemical, C-terminal His tag, absorbance 600 nm (AID 1175); conditions: DCIP absorbance 600 nm, higher = more signal, called active from +8 up or from −8 down;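 also: recombinant parasite enzyme with a five histidine tag at its C terminus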
Sequence of Dihydroorotate dehydrogenase (quinone), mitochondrial (Plasmodium falciparum (isolate 3D7)) (Q08210 whole entry, looked up): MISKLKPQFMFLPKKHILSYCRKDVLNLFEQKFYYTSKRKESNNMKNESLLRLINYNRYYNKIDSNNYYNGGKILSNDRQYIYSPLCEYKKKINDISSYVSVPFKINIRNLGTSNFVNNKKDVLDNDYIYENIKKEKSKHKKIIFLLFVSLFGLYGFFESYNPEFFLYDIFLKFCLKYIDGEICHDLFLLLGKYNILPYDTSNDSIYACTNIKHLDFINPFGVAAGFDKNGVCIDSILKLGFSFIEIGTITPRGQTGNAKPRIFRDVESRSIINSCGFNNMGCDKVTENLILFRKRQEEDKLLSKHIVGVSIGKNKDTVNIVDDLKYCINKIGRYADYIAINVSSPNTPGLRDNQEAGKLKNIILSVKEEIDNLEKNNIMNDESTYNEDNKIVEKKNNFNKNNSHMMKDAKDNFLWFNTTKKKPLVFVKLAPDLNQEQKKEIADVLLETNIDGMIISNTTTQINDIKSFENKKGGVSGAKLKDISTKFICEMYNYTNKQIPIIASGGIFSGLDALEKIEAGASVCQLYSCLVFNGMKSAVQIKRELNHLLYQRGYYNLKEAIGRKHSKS

[5] = P. aeruginosa biofilm formation inhibitors, primary screen, strain PAO1, LB-PBS medium, absorbance 600 nm (AID 1176); conditions: P. aeruginosa PAO1 growth/biofilm, A600, 12 h; higher = more signal
[6] = S. cerevisiae RM11-1a growth modifiers, primary screen, strain RM11-1a, OD600, basal, 24 h (AID 1177); conditions: OD600, 24 h, higher = more signal, called active from +8 up or from −8 down;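 also: cultures grown under basal conditions with no added stressor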
[7] = E. coli acrAB mutant growth effects, primary screen, E. coli filamentation inducers, strain DRC39, OD650, 24 h (AID 1178); conditions: higher = more signal, called active from +8 up or from −8 down;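 also: growth measured as culture turbidity by optical density at 650 nm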
[8] = E. coli acrAB mutant growth effects, primary screen, E. coli filamentation inducers, strain DRC39, OD650, 48 h (AID 1179);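 also: screen aims at cell division blockers that make cells filament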; conditions: E. coli DRC39 delta-acrAB growth, higher = more signal, called active from +8 up or from −8 down
[9] = RPMI8226 myeloma cell viability, profiling panel, resazurin fluorescence, basal, 24 h, PK04 Diversity Set (AID 1180); conditions: higher = more signal;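 also: RPMI8826 multiple myeloma cell line at 5000 cells per well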
[10] = target: E3 ubiquitin-protein ligase XIAP (Homo sapiens) (UniProt P98170); assay: XIAP binders, primary screen, biophysical, small-molecule microarray, fluorescence 635 nm (AID 1181); conditions: small-molecule microarray binding, higher = more signal;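 also: score merges 667 nm emission and signal to noise over triplicate slides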
Sequence of E3 ubiquitin-protein ligase XIAP (Homo sapiens) (P98170 whole entry, looked up): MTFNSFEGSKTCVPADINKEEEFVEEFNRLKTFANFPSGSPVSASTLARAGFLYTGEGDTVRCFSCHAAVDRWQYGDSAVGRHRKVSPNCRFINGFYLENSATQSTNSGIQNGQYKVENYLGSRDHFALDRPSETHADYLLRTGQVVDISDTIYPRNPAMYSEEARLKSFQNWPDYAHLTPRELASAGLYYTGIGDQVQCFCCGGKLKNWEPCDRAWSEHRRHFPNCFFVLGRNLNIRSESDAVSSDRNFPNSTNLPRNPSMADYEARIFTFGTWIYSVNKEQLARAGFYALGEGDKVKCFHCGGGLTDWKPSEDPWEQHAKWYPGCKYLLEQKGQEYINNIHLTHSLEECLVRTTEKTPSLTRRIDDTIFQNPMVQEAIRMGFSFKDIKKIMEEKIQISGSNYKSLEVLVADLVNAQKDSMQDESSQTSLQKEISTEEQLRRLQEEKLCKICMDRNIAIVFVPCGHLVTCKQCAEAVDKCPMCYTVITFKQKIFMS

[11] = system: XIP peptide (Xip251-270) binding; assay: small-molecule binders of XIP peptide, primary screen, biochemical, small-molecule microarray, fluorescence 635/667 nm, 0.1 µg/mL protein (AID 1182); conditions: fluorescent protein binding, 635 nm, higher = more signal, called active from +8 up or from −8 down
XIP peptide (Xip251-270) = assay: small-molecule binders of XIP peptide, primary screen, biochemical, small-molecule microarray, fluorescence 635/667 nm, 0.5 µg/mL protein (AID 1183); conditions: small-molecule microarray binding, fluorescence 635 nm; higher = more signal
[12] = Plasmodium falciparum growth inhibition, primary screen, strain 3D7, DAPI fluorescence, 100 nL (AID 1184);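 also: parasites grown inside human red blood cells in medium with human serum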; conditions: P. falciparum 3D7 growth, 3 d, higher = more signal
[13] = target: Homeobox protein Hox-A13 (Mus musculus) (UniProt Q62424); assay: inhibitors of HoxA13-DNA binding, primary screen, biochemical, fluorescence polarization, labeled oligonucleotide (AID 1185); conditions: 15 min, higher = more signal, called active from +8 up or from −8 down
Sequence of Homeobox protein Hox-A13 (Mus musculus) (Q62424 whole entry, looked up): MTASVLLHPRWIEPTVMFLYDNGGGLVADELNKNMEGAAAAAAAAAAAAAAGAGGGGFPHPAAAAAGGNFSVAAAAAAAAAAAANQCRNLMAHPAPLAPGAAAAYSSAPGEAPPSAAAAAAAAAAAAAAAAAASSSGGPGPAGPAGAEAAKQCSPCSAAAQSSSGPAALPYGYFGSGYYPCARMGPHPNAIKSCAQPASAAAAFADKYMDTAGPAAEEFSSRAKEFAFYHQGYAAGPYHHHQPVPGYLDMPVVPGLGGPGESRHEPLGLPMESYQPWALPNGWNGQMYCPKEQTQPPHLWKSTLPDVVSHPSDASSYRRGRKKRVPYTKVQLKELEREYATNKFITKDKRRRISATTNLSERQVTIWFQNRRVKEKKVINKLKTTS

[14] = inhibitors of hydroxyurea-induced Chk1 phosphorylation, primary screen, imaging, HeLa, phospho-Chk1 antibody, percent positive cells (AID 1186); conditions: hydroxyurea-induced phospho-Chk1 immunofluorescence imaging, higher = more signal
[15] = inhibitors of hydroxyurea-induced Chk1 phosphorylation, primary screen, imaging, HeLa, phospho-Chk1 nuclear intensity (AID 1187); conditions: hydroxyurea-induced phospho-Chk1 immunofluorescence imaging, higher = more signal

SMILES | z-score [1] | z-score [2] | z-score [3] | composite z-score [4] | z-score [5] | z-score [6] | z-score [7] | z-score [8] | z-score [9] | composite z-score [10] | composite z-score [11] | composite z-score (XIP peptide (Xip251-270)) | z-score [12] | z-score [13] | z-score [14] | z-score [15]
COCCCNC(=O)[C@@H]1c2ccccc2C(=O)N(CC23CC4CC(CC(C4)C2)C3)[C@H]1c1ccc(CO)cc1 | 0.172 | -0.323 (inactive) | -0.104 (inactive) | 0.297 (inactive) | 0.87 (inactive) | 0.208 (inactive) | 0.0488 (inactive) | -0.543 (inactive) | 0.0917 | 0.03 | 0.428 (inactive) | -0.518 | -1.95 | -4.65 (inactive) | -0.546 (inactive) | -0.786 (inactive)
O=C1NC(=O)C2C1C=CC(C(O)C=Cc1ccc([N+](=O)[O-])cc1)N2Nc1ccccn1 (centres undefined) | -0.629 | -0.203 (inactive) | -0.373 (inactive) | 0.643 (inactive) | 1.23 (inactive) | 0.086 (inactive) | 0.195 (inactive) | -0.466 (inactive) | -0.742 | 0.289 | 0.433 (inactive) | 0.792 | -0.304 | -1.88 (inactive) | -0.746 (inactive) | -0.987 (inactive)
COc1ccc([Si](C)(C)[C@@H]2[C@@H](CC(=O)N(CCO)Cc3ccccc3)O[C@]3(C(=O)N(Cc4cccc(N5CCC5=O)c4)c4ccccc43)[C@H]2C)cc1 | -1.51 | 0.328 (inactive) | -2.9 (inactive) | -0.645 (inactive) | 0.708 (inactive) | 1.32 (inactive) | 0.882 (inactive) | -0.0661 (inactive) | -2.08 | 0.154 | 1.09 (inactive) | 0.756 | -2.5 | -1.54 (inactive) | -0.0556 (inactive) | -0.0513 (inactive)
C#C[C@H](O[Si](C#Cc1ccccc1)(C(C)C)C(C)C)c1ccccc1 | -0.271 | -17.7 (active) | -0.633 (inactive) | -0.203 (inactive) | 0.738 (inactive) | -11.8 (active) | -0.329 (inactive) | 0.127 (inactive) | -0.533 | 0.0049 | 0.114 (inactive) | 0.311 | -1.16 | -1.52 (inactive) | 0.116 (inactive) | 0.201 (inactive)
COC(=O)[C@@]1(Cc2ccc(OC)cc2)[C@H]2c3cc(C(=O)N(C)C)n(CCc4ccc(OC)c(Br)c4)c3C[C@H]2CN1C(=O)c1ccccc1 | -0.575 | 1.36 (inactive) | -2.09 (inactive) | 0.125 (inactive) | 1.22 (inactive) | 0.961 (inactive) | -0.307 (inactive) | -0.025 (inactive) | -3.63 | -0.0848 | 0.717 (inactive) | 0.351 | -1.28 | -0.511 (inactive) | 1.02 (inactive) | 0.463 (inactive)
CCOC(=O)C1=CC[C@@H](c2ccc(-c3ccc(OCc4ccccc4)cc3)c(OC)c2)N(S(=O)(=O)c2ccc(C)cc2)[C@H]1c1ccccc1 | 0.899 | 0.0553 (inactive) | 0.25 (inactive) | 0.917 (inactive) | 0.325 (inactive) | -0.0764 (inactive) | 0.263 (inactive) | 1.3 (inactive) | 0.894 | -0.02 | 0.525 (inactive) | 0.6 | -1.94 | -0.242 (inactive) | -1.04 (inactive) | -0.995 (inactive)
C[C@@H]1NC(=O)[C@H](Cc2ccccc2)NC(=O)[C@@]23C(=O)N[C@@H](Cc4ccccc4)C2[C@H](C)[C@@]2(C)O[C@H]2C3/C=C/C/C=C\CNC1=O (some centres undefined) | -0.51 | -0.256 (inactive) | -0.0224 (inactive) | 0.398 (inactive) | 0.236 (inactive) | 0.657 (inactive) | -0.593 (inactive) | -0.514 (inactive) | -0.0497 | -0.119 | -0.138 (inactive) | 0 | -0.5 | -6.67 (inactive) | 0.4 (inactive) | 0.374 (inactive)
CCCC=C(CCC)[C@@H](NS(=O)(=O)c1ccc(-c2ccccc2)cc1)c1ccc(C(=O)OC)cc1 | 0.0252 | 1.72 (inactive) | 0.303 (inactive) | -4.09 (inactive) | 2.67 (inactive) | 0.239 (inactive) | -0.811 (inactive) | -0.299 (inactive) | 0.305 | -0.0948 | 0.046 (inactive) | -0.203 | -1.37 | -1.02 (inactive) | -0.361 (inactive) | -0.761 (inactive)
Cc1ccc(N2C(=O)c3ccccc3[C@@H](C(=O)NCC(F)(F)F)[C@@H]2c2ccc(CO)cc2)nc1 | 0.129 | -0.789 (inactive) | 1.21 (inactive) | -0.417 (inactive) | 0.429 (inactive) | -0.872 (inactive) | 0.419 (inactive) | 0.127 (inactive) | 0.607 | -0.227 | -0.118 (inactive) | -0.138 | -0.0188 | -0.71 (inactive) | -0.0128 (inactive) | 0.171 (inactive)
